Experimental data reported in the supplement of paper PMC4466140.

B1: unnamed (peptide)
chain: NRLRKRLNLPSEISI
B2: unnamed (peptide)
chain: LSKRLPLRFPEHTSS

target: AgAbp1; test: SPOT peptide array binding signal intensity (averaged, normalized) (arbitrary units (background-subtracted, floor 0; scale differs between SH3 domains)); higher = stronger binding of the SH3 domain to the peptide
Procedure: (§1)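 GST-tagged SH3 domains from S. cerevisiae (Sc), A. gossypii (Ag), C. albicans (Ca) and S. pombe (Sp) were incubated at 10 ug/ml overnight at 4 C on cellulose SPOT membranes carrying 292 synthetic 15-mer peptides mined from the S. cerevisiae proteome (cysteines replaced by serines). Binding was detected with anti-GST antibody, HRP secondary and chemiluminescence, quantified with Genespotter, and reported as normalized spot intensities averaged over biological replicates.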

| Binder | SPOT peptide array binding signal intensity |
| --- | --- |
| B1 | 52 |
| B2 | 48 |

target: AgBbc1; test: as above
Procedure: as §1

| Binder | SPOT peptide array binding signal intensity |
| --- | --- |
| B1 | 2 |
| B2 | 5.5 |

target: AgBem1-D1; test: as above
Procedure: as §1

| Binder | SPOT peptide array binding signal intensity |
| --- | --- |
| B1 | 126 |
| B2 | ≤ 0 |

target: AgBzz1-D1; test: as above
Procedure: as §1

| Binder | SPOT peptide array binding signal intensity |
| --- | --- |
| B1 | 7 |
| B2 | 9 |

target: AgBzz1-D2; test: as above
Procedure: as §1

| Binder | SPOT peptide array binding signal intensity |
| --- | --- |
| B1 | 9 |
| B2 | 17 |

target: AgCyk3; test: as above
Procedure: as §1

| Binder | SPOT peptide array binding signal intensity |
| --- | --- |
| B1 | 1 |
| B2 | ≤ 0 |

target: AgFus1; test: as above
Procedure: as §1

| Binder | SPOT peptide array binding signal intensity |
| --- | --- |
| B1 | 444 |
| B2 | 102 |

target: AgHof1; test: as above
Procedure: as §1

| Binder | SPOT peptide array binding signal intensity |
| --- | --- |
| B1 | 45.2 |
| B2 | 67.5 |

target: AgHse1; test: as above
Procedure: as §1

| Binder | SPOT peptide array binding signal intensity |
| --- | --- |
| B1 | 2040 |
| B2 | 234 |

target: AgLsb1; test: as above
Procedure: as §1

| Binder | SPOT peptide array binding signal intensity |
| --- | --- |
| B1 | 36.2 |
| B2 | 5.5 |

target: AgLsb4; test: as above
Procedure: as §1

| Binder | SPOT peptide array binding signal intensity |
| --- | --- |
| B1 | 21.5 |
| B2 | 53.5 |

target: AgMyo5; test: as above
Procedure: as §1

| Binder | SPOT peptide array binding signal intensity |
| --- | --- |
| B1 | ≤ 0 |
| B2 | ≤ 0 |

target: AgNbp2; test: as above
Procedure: as §1

| Binder | SPOT peptide array binding signal intensity |
| --- | --- |
| B1 | 74 |
| B2 | 10 |

target: AgRvs167; test: as above
Procedure: as §1

| Binder | SPOT peptide array binding signal intensity |
| --- | --- |
| B1 | 4.67 |
| B2 | 1.33 |

target: AgSho1; test: as above
Procedure: as §1

| Binder | SPOT peptide array binding signal intensity |
| --- | --- |
| B1 | 26.5 |
| B2 | 17 |

target: AgSla1-D1-D2; test: as above
Procedure: as §1

| Binder | SPOT peptide array binding signal intensity |
| --- | --- |
| B1 | 33 |
| B2 | 2 |

target: AgSla1-D3; test: as above
Procedure: as §1

| Binder | SPOT peptide array binding signal intensity |
| --- | --- |
| B1 | 5.5 |
| B2 | ≤ 0 |

target: CaAbp1-D1; test: as above
Procedure: as §1

| Binder | SPOT peptide array binding signal intensity |
| --- | --- |
| B1 | 649 |
| B2 | 462 |

target: CaAbp1-D2; test: as above
Procedure: as §1

| Binder | SPOT peptide array binding signal intensity |
| --- | --- |
| B1 | 307 |
| B2 | 220 |

target: CaBbc1; test: as above
Procedure: as §1

| Binder | SPOT peptide array binding signal intensity |
| --- | --- |
| B1 | 9.75 |
| B2 | 27.2 |

target: CaBem1-D1; test: as above
Procedure: as §1

| Binder | SPOT peptide array binding signal intensity |
| --- | --- |
| B1 | 2 |
| B2 | 10 |

target: CaBzz1-D1; test: as above
Procedure: as §1

| Binder | SPOT peptide array binding signal intensity |
| --- | --- |
| B1 | 10 |
| B2 | 22 |

target: CaBzz1-D2; test: as above
Procedure: as §1

| Binder | SPOT peptide array binding signal intensity |
| --- | --- |
| B1 | 18.2 |
| B2 | 60.8 |

target: CaCyk3; test: as above
Procedure: as §1

| Binder | SPOT peptide array binding signal intensity |
| --- | --- |
| B1 | 4 |
| B2 | 4 |

target: CaFus1; test: as above
Procedure: as §1

| Binder | SPOT peptide array binding signal intensity |
| --- | --- |
| B1 | 1980 |
| B2 | 402 |

target: CaHof1; test: as above
Procedure: as §1

| Binder | SPOT peptide array binding signal intensity |
| --- | --- |
| B1 | ≤ 0 |
| B2 | 0.75 |

target: CaHse1; test: as above
Procedure: as §1

| Binder | SPOT peptide array binding signal intensity |
| --- | --- |
| B1 | 95.2 |
| B2 | 81 |

target: CaLsb1; test: as above
Procedure: as §1

| Binder | SPOT peptide array binding signal intensity |
| --- | --- |
| B1 | 5.5 |
| B2 | 1 |

target: CaLsb4; test: as above
Procedure: as §1

| Binder | SPOT peptide array binding signal intensity |
| --- | --- |
| B1 | 14 |
| B2 | 136 |

target: CaMyo5; test: as above
Procedure: as §1

| Binder | SPOT peptide array binding signal intensity |
| --- | --- |
| B1 | 4.5 |
| B2 | ≤ 0 |

target: CaNbp2; test: as above
Procedure: as §1

| Binder | SPOT peptide array binding signal intensity |
| --- | --- |
| B1 | 286 |
| B2 | 63.5 |

target: CaRvs167; test: as above
Procedure: as §1

| Binder | SPOT peptide array binding signal intensity |
| --- | --- |
| B1 | 6.83 |
| B2 | 15.2 |

target: CaRvs167-3; test: as above
Procedure: as §1

| Binder | SPOT peptide array binding signal intensity |
| --- | --- |
| B1 | 48.8 |
| B2 | 15.8 |

target: CaSho1; test: as above
Procedure: as §1

| Binder | SPOT peptide array binding signal intensity |
| --- | --- |
| B1 | 353 |
| B2 | 212 |

target: CaSla1-D1-D2; test: as above
Procedure: as §1

| Binder | SPOT peptide array binding signal intensity |
| --- | --- |
| B1 | 16 |
| B2 | ≤ 0 |

target: CaSla1-D3; test: as above
Procedure: as §1

| Binder | SPOT peptide array binding signal intensity |
| --- | --- |
| B1 | 3 |
| B2 | 1 |

target: ScAbp1; test: as above
Procedure: as §1

| Binder | SPOT peptide array binding signal intensity |
| --- | --- |
| B1 | 191 |
| B2 | 63.5 |

target: ScBbc1; test: as above
Procedure: as §1

| Binder | SPOT peptide array binding signal intensity |
| --- | --- |
| B1 | 2.5 |
| B2 | ≤ 0 |

target: ScBem1-D1; test: as above
Procedure: as §1

| Binder | SPOT peptide array binding signal intensity |
| --- | --- |
| B1 | 61 |
| B2 | 23.5 |

target: ScBzz1-D1; test: as above
Procedure: as §1

| Binder | SPOT peptide array binding signal intensity |
| --- | --- |
| B1 | 21 |
| B2 | 10.5 |

target: ScBzz1-D2; test: as above
Procedure: as §1

| Binder | SPOT peptide array binding signal intensity |
| --- | --- |
| B1 | 5.5 |
| B2 | 17 |

target: ScCyk3; test: as above
Procedure: as §1

| Binder | SPOT peptide array binding signal intensity |
| --- | --- |
| B1 | 140 |
| B2 | 61 |

target: ScFus1; test: as above
Procedure: as §1

| Binder | SPOT peptide array binding signal intensity |
| --- | --- |
| B1 | 524 |
| B2 | 81 |

target: ScHof1; test: as above
Procedure: as §1

| Binder | SPOT peptide array binding signal intensity |
| --- | --- |
| B1 | 2.5 |
| B2 | 4.25 |

target: ScHse1; test: as above
Procedure: as §1

| Binder | SPOT peptide array binding signal intensity |
| --- | --- |
| B1 | 2410 |
| B2 | 532 |

target: ScLsb1; test: as above
Procedure: as §1

| Binder | SPOT peptide array binding signal intensity |
| --- | --- |
| B1 | 22.5 |
| B2 | 4 |

target: ScLsb2; test: as above
Procedure: as §1

| Binder | SPOT peptide array binding signal intensity |
| --- | --- |
| B1 | ≤ 0 |
| B2 | ≤ 0 |

target: ScLsb3; test: as above
Procedure: as §1

| Binder | SPOT peptide array binding signal intensity |
| --- | --- |
| B1 | 57 |
| B2 | 492 |

target: ScLsb4; test: as above
Procedure: as §1

| Binder | SPOT peptide array binding signal intensity |
| --- | --- |
| B1 | 7 |
| B2 | 10.5 |

target: ScMyo3; test: as above
Procedure: as §1

| Binder | SPOT peptide array binding signal intensity |
| --- | --- |
| B1 | ≤ 0 |
| B2 | ≤ 0 |

target: ScMyo5; test: as above
Procedure: as §1

| Binder | SPOT peptide array binding signal intensity |
| --- | --- |
| B1 | 2.5 |
| B2 | ≤ 0 |

target: ScNbp2; test: as above
Procedure: as §1

| Binder | SPOT peptide array binding signal intensity |
| --- | --- |
| B1 | 70 |
| B2 | 50 |

target: ScPex13; test: as above
Procedure: as §1

| Binder | SPOT peptide array binding signal intensity |
| --- | --- |
| B1 | 0.5 |
| B2 | ≤ 0 |

target: ScRvs167; test: as above
Procedure: as §1

| Binder | SPOT peptide array binding signal intensity |
| --- | --- |
| B1 | 2.5 |
| B2 | 231 |

target: ScSho1; test: as above
Procedure: as §1

| Binder | SPOT peptide array binding signal intensity |
| --- | --- |
| B1 | 662 |
| B2 | 952 |

target: ScSla1-D1-D2; test: as above
Procedure: as §1

| Binder | SPOT peptide array binding signal intensity |
| --- | --- |
| B1 | 19.5 |
| B2 | 6 |

target: ScSla1-D3; test: as above
Procedure: as §1

| Binder | SPOT peptide array binding signal intensity |
| --- | --- |
| B1 | 12.5 |
| B2 | 4.75 |

target: SpAbp1-D1; test: as above
Procedure: as §1

| Binder | SPOT peptide array binding signal intensity |
| --- | --- |
| B1 | 293 |
| B2 | 228 |

target: SpBbc1; test: as above
Procedure: as §1

| Binder | SPOT peptide array binding signal intensity |
| --- | --- |
| B1 | 6 |
| B2 | 1.5 |

target: SpBzz1-D1; test: as above
Procedure: as §1

| Binder | SPOT peptide array binding signal intensity |
| --- | --- |
| B1 | 11 |
| B2 | 132 |

target: SpBzz1-D2; test: as above
Procedure: as §1

| Binder | SPOT peptide array binding signal intensity |
| --- | --- |
| B1 | 1.5 |

target: SpCyk3; test: as above
Procedure: as §1

| Binder | SPOT peptide array binding signal intensity |
| --- | --- |
| B1 | ≤ 0 |

target: SpHof1; test: as above
Procedure: as §1

| Binder | SPOT peptide array binding signal intensity |
| --- | --- |
| B1 | 60 |

target: SpHof1-2; test: as above
Procedure: as §1

| Binder | SPOT peptide array binding signal intensity |
| --- | --- |
| B1 | 7 |

target: SpHof1-3; test: as above
Procedure: as §1

| Binder | SPOT peptide array binding signal intensity |
| --- | --- |
| B1 | 708 |

target: SpHse1; test: as above
Procedure: as §1

| Binder | SPOT peptide array binding signal intensity |
| --- | --- |
| B1 | 2460 |

target: SpLsb1; test: as above
Procedure: as §1

| Binder | SPOT peptide array binding signal intensity |
| --- | --- |
| B1 | 96.8 |

target: SpLsb4; test: as above
Procedure: as §1

| Binder | SPOT peptide array binding signal intensity |
| --- | --- |
| B1 | 29 |

target: SpMyo1; test: as above
Procedure: as §1

| Binder | SPOT peptide array binding signal intensity |
| --- | --- |
| B1 | 5 |

target: SpNbp2; test: as above
Procedure: as §1

| Binder | SPOT peptide array binding signal intensity |
| --- | --- |
| B1 | 71 |

target: SpPex13; test: as above
Procedure: as §1

| Binder | SPOT peptide array binding signal intensity |
| --- | --- |
| B1 | 7.5 |

target: SpRvs167; test: as above
Procedure: as §1

| Binder | SPOT peptide array binding signal intensity |
| --- | --- |
| B1 | 2.33 |

target: SpSla1-D1-D2; test: as above
Procedure: as §1

| Binder | SPOT peptide array binding signal intensity |
| --- | --- |
| B1 | ≤ 0 |

target: SpSla1-D3; test: as above
Procedure: as §1

| Binder | SPOT peptide array binding signal intensity |
| --- | --- |
| B1 | 3 |
